The supplement of paper PMC8371130
Structures can show the parent of a compound that is named as a salt.

Test system: HL-1
Assay: relative cell viability (CellTiter-Glo) vs DMSO control (% of DMSO control); higher = more viable cells
Method in brief: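 Compounds at 40, 200, 1000 or 5000 nM in 0.01% DMSO were added to HL-1 mouse atrial cardiomyocytes plated at 1000 cells per well in 384-well plates. The next day, cells were exposed to 1% O2 for 48 h and then reoxygenated for 24 h, or left in normoxia for the same time. Viability was read with CellTiter-Glo luminescence and normalised to vehicle-treated controls.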

[1] = oxygen condition: hypoxia 48 h (1% O2) + reoxygenation 24 h, 40 nM
[2] = oxygen condition: hypoxia 48 h (1% O2) + reoxygenation 24 h, 200 nM
[3] = oxygen condition: hypoxia 48 h (1% O2) + reoxygenation 24 h, 1000 nM
[4] = oxygen condition: hypoxia 48 h (1% O2) + reoxygenation 24 h, 5000 nM
[5] = oxygen condition: normoxia 72 h, 40 nM
[6] = oxygen condition: normoxia 72 h, 200 nM
[7] = oxygen condition: normoxia 72 h, 1000 nM
[8] = oxygen condition: normoxia 72 h, 5000 nM

Compound | relative cell viability [1] | relative cell viability [2] | relative cell viability [3] | relative cell viability [4] | relative cell viability [5] | relative cell viability [6] | relative cell viability [7] | relative cell viability [8]
CCC(C)n1ncn(-c2ccc(N3CCN(c4ccc(OCC5COC(Cn6cncn6)(c6ccc(Cl)cc6Cl)O5)cc4)CC3)cc2)c1=O (centres undefined) [Itraconazole] | 99.1 | 101 | 100 | 108 | 103 | 106 | 101 | 107
CN(Cc1ccc(C(C)(C)C)cc1)Cc1cccc2ccccc12 [Butenafine HCl] | 98.1 | 104 | 106 | 109 | 104 | 100 | 106 | 110
O=C1[C@@H]2[C@H]3CC[C@H](C3)[C@@H]2C(=O)N1C[C@@H]1CCCC[C@H]1CN1CCN(c2nsc3ccccc23)CC1 [Lurasidone HCl] | 96.8 | 101 | 100 | 99.9 | 101 | 104 | 102 | 102
O=C(O)c1cc(=O)c2ccccc2o1 [Chromocarb] | 103 | 105 | 109 | 110 | 111 | 103 | 107 | 115
COc1ccc2[nH]cc(CCNC(C)=O)c2c1 [Melatonin] | 113 | 105 | 113 | 114 | 108 | 114 | 109 | 119
CC(C)NCC(O)COc1ccc(CCOCC2CC2)cc1 (centres undefined) [Betaxolol] | 99.8 | 98.5 | 100 | 101 | 96.4 | 100 | 99.6 | 108
CC[C@H]1OC(=O)C[C@@H](O)[C@H](C)[C@@H](O[C@@H]2O[C@H](C)[C@@H](O[C@H]3C[C@@](C)(O)[C@@H](O)[C@H](C)O3)[C@H](N(C)C)[C@H]2O)[C@@H](CC=O)C[C@@H](C)C(=O)/C=C/C(C)=C/[C@@H]1CO[C@@H]1O[C@H](C)[C@@H](O)[C@@H](OC)[C@H]1OC [Tylosin tartrate] | 102 | 108 | 99.4 | 99 | 101 | 92.6 | 100 | 91.8
CNC1CCCN(c2c(F)cc3c(=O)c(C(=O)O)cn(C4CC4)c3c2OC)C1 (centres undefined) [Balofloxacin] | 103 | 93.5 | 101 | 107 | 101 | 99.2 | 99.3 | 107
CN(C)CCC(c1ccc(Cl)cc1)c1ccccn1 (centres undefined) [Chlorpheniramine Maleate] | 87.2 | 101 | 98.4 | 117 | 101 | 114 | 105 | 121
COC(=O)[C@H](Cc1ccccc1)NC(=O)[C@@H](N)CC(=O)O [Aspartame] | 100 | 98 | 103 | 106 | 96.5 | 102 | 100 | 98.1
C=CC(=O)N1CCC[C@@H](n2nc(-c3ccc(Oc4ccccc4)cc3)c3c(N)ncnc32)C1 | 98.9 | 96.6 | 101 | 102 | 101 | 90.2 | 90.5 | 102
C#C[C@]1(OC(C)=O)CC[C@H]2[C@@H]3CCC4=C[C@@H](OC(C)=O)CC[C@@H]4[C@H]3CC[C@@]21C [Ethynodiol diacetate] | 97.7 | 103 | 113 | 111 | 104 | 110 | 104 | 116
COCCOC(=O)C1=C(C)NC(C)=C(C(=O)OC/C=C/c2ccccc2)C1c1cccc([N+](=O)[O-])c1 (centres undefined) [Cilnidipine] | 101 | 105 | 110 | 109 | 107 | 109 | 103 | 110
CC(=O)Oc1ccc(C(c2ccc(OC(C)=O)cc2)c2ccccn2)cc1 [Bisacodyl] | 103 | 100 | 109 | 111 | 101 | 115 | 101 | 101
CCCCCCNC(=O)n1cc(F)c(=O)[nH]c1=O [Carmofur] | 102 | 83.8 | 51.6 | 18.3 | 99.2 | 81.2 | 44.3 | 15.1
Nc1nc(Cl)nc2c1ncn2[C@H]1C[C@H](O)[C@@H](CO)O1 [Cladribine] | 76.2 | 30.7 | 6.18 | 4.06 | 55.5 | 21.9 | 5.2 | 4.23
CC1=NN(c2ccc(C)c(C)c2)C(=O)/C1=N\Nc1cccc(-c2cccc(C(=O)O)c2)c1O [Eltrombopag] | 105 | 86 | 109 | 107 | 106 | 112 | 111 | 108
OC1(c2ccc(Cl)c(C(F)(F)F)c2)CCN(CCCC(c2ccc(F)cc2)c2ccc(F)cc2)CC1 [Penfluridol] | 96.8 | 107 | 96.7 | 116 | 97.8 | 100 | 104 | 120
Nc1nc(CC(=O)Nc2ccc(CCNC[C@H](O)c3ccccc3)cc2)cs1 [Mirabegron] | 112 | 110 | 111 | 112 | 103 | 104 | 113 | 129
CN(C)[C@@H](CCOc1cccc2ccccc12)c1ccccc1 [Dapoxetine hydrochloride] | 96.3 | 102 | 99.8 | 89.2 | 101 | 103 | 104 | 76.3
NC(=O)c1ncn([C@@H]2O[C@H](CO)[C@@H](O)[C@H]2O)c1N [Acadesine] | 90.2 | 102 | 102 | 116 | 103 | 103 | 110 | 117
CC(=O)OCC(=O)[C@@]12OC(C)(C)O[C@@H]1C[C@H]1[C@@H]3C[C@H](F)C4=CC(=O)C=C[C@]4(C)[C@@]3(F)[C@@H](O)C[C@@]12C [Fluocinonide] | 93.4 | 91.8 | 89.8 | 99 | 92.3 | 88.7 | 89.5 | 91.2

Compound | relative cell viability [1] | relative cell viability [2] | relative cell viability [3] | relative cell viability [4] | relative cell viability [5] | relative cell viability [6] | relative cell viability [7] | relative cell viability [8]
C[C@@H](NCCCc1cccc(C(F)(F)F)c1)c1cccc2ccccc12 | 102 | 102 | 105 | 102 | 95.2 | 95.9 | 109 | 106
C[C@@H](O[C@H]1OCCN(Cc2nn(P(=O)(O)O)c(=O)[nH]2)[C@H]1c1ccc(F)cc1)c1cc(C(F)(F)F)cc(C(F)(F)F)c1 [Fosaprepitant dimeglumine] | 104 | 105 | 119 | 108 | 113 | 129 | 130 | 105
C#C[C@]1(O)CC[C@H]2[C@@H]3CCc4cc(O)ccc4[C@H]3CC[C@@]21C [Ethinyl Estradiol] | 104 | 104 | 105 | 107 | 107 | 105 | 108 | 110
C=C1/C(=C\C=C2/CCC[C@]3(C)[C@@H]([C@H](C)CCCC(C)C)CC[C@@H]23)C[C@@H](O)C[C@@H]1O [Alfacalcidol] | 109 | 104 | 118 | 106 | 108 | 104 | 88.5 | 106
N=C(N)NC(=O)c1nc(Cl)c(N)nc1N [Amiloride hydrochloride] | 103 | 105 | 100 | 110 | 106 | 105 | 96.6 | 109
NC(N)=Nc1nc(CSCC/C(N)=N/S(N)(=O)=O)cs1 [Famotidine] | 103 | 101 | 114 | 120 | 107 | 101 | 97.9 | 108
CN(CCOc1ccc(CC2SC(=O)NC2=O)cc1)c1ccccn1 (centres undefined) [Rosiglitazone HCl] | 107 | 93.8 | 101 | 109 | 100 | 93.8 | 104 | 107
Cc1ccc(Nc2nccc(N(C)c3ccc4c(C)n(C)nc4c3)n2)cc1S(N)(=O)=O [Pazopanib] | 104 | 108 | 102 | 116 | 92.7 | 102 | 110 | 110
O=C(O[C@H]1CN2CCC1CC2)N1CCc2ccccc2[C@@H]1c1ccccc1 [Solifenacin succinate] | 110 | 111 | 115 | 106 | 104 | 112 | 105 | 113
CS(=O)(=O)OCCCCOS(C)(=O)=O [Busulfan] | 108 | 102 | 103 | 107 | 104 | 103 | 97.4 | 120
COc1c2ccoc2cc2oc(=O)ccc12 [Bergapten] | 101 | 104 | 107 | 109 | 99.2 | 96.6 | 109 | 103
CCC(=O)NCC[C@@H]1CCc2ccc3c(c21)CCO3 [Ramelteon] | 104 | 116 | 110 | 111 | 105 | 108 | 118 | 107
CCN[C@H]1C[C@H](C)S(=O)(=O)c2sc(S(N)(=O)=O)cc21 [Dorzolamide HCL] | 111 | 105 | 104 | 111 | 117 | 106 | 107 | 121
O=P(O)(O)C(Cl)(Cl)P(=O)(O)O [Clodronate Disodium] | 114 | 114 | 114 | 115 | 117 | 111 | 113 | 113
CCCOc1ccc(C(=O)OCCN(CC)CC)cc1N [Proparacaine HCl] | 88.3 | 98.9 | 97.8 | 107 | 103 | 92.4 | 78.4 | 106
NCC(=O)CCC(=O)O [5-Aminolevulinic acid hydrochloride] | 101 | 104 | 105 | 110 | 99.8 | 102 | 100 | 113
NC(=O)c1cn(Cc2c(F)cccc2F)nn1 [Rufinamide] | 103 | 106 | 109 | 112 | 106 | 106 | 111 | 112
NS(=O)(=O)c1cc2c(cc1Cl)N=C(CSCc1ccccc1)NS2(=O)=O [Benzthiazide] | 103 | 99.8 | 99.3 | 107 | 99.7 | 93.8 | 100 | 105
CCC[C@@H]1C[C@@H](C(=O)N[C@@H]([C@H]2O[C@H](SC)[C@H](O)[C@@H](O)[C@H]2O)[C@@H](C)O)N(C)C1 [Lincomycin hydrochloride] | 93.1 | 103 | 103 | 103 | 99 | 98.3 | 100 | 97
CNC(=O)CN(CCN(CCN(CC(=O)[O-])CC(=O)NC)CC(=O)[O-])CC(=O)[O-].[Gd+3] [Gadodiamide] | 98 | 104 | 98.5 | 106 | 103 | 98.8 | 107 | 112
CC1=C(C(=O)OC(C)C)C(c2cccc([N+](=O)[O-])c2)C(C(=O)OC2CN(C(c3ccccc3)c3ccccc3)C2)=C(N)N1 (centres undefined) [Azelnidipine] | 104 | 110 | 106 | 112 | 109 | 110 | 112 | 119
